# Bioassay records (PubChem)
# Shown are actives, neighbours in structure and some others; about 12% of the full set was active somewhere.
# Sfp inh = blocks B. subtilis Sfp PPTase activity; Potency, µM, for inactives: largest response in the series, negative = inhibition, actives largely listed as inhibitors; Q9F4F7; Biochemical Sfp PPTase activity, qHTS; 310,000 tested, 3.5% active;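 further: the enzyme is Sfp with the accession as filed and its product quenches rhodamine fluorescence; 0% = enzyme reaction without inhibitor and -100% = no enzyme wells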
#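 After 15 min at room temperature with compound, 15 nM Sfp received 5 uM rhodamine-CoA plus 12.5 uM BHQ-2-ybbR (50 mM Hepes pH 7.6, 10 mM MgCl2). Rate came from the fluorescence difference over 30 min, ex 525/em 598 nm.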
# HP1b chromo inh = HP1-beta chromodomain-methylated histone interaction inhibition; P83916; AlphaScreen HP1-beta / biotin-H3K9me3 peptide binding; Potency, µM (top dose mostly 114 µM), for inactives: at the highest dose activity change, negative = inhibition, actives largely listed as inhibitors; 390,000 tested, 0.56% active; AID 540317; further: nearly all actives have a fitted effect of over 70% in size
#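 HP1-beta protein (50 nM final) preincubated 30 min at room temperature with biotinylated H3(1-18)K9me3 peptide (50 nM) in PBS pH 7.4, 0.01% Tween-20, then compound added for 30 min. AlphaScreen streptavidin donor/nickel chelate acceptor beads (10 ug/mL final), 30 min dark, luminescence read.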
# JMJD2A Tudor = inhibitors of human JMJD2A Tudor domain | O75164 | AlphaScreen JMJD2A-Tudor / H3K4me3 peptide binding | Potency, µM (top dose mostly 114 µM), inactives show top-dose activity change, negative = inhibition, hits mostly inhibitors | 390,000 tested, 4.4% active | AID 504339; further: on the % scale 0 is the no-effect control and ±100 the full control effect; nearly all actives have a fitted effect of over 50% in size
# BAZ2B block = blocks human BAZ2B. Q9UIF8. AlphaScreen BAZ2B-H3K14Ac peptide displacement. Potency, µM (top dose mostly 114 µM), for the others: top-dose activity change, negative = inhibition, actives largely listed as inhibitors. 360,000 tested, 4.4% active. AID 504333; further: on the % scale 0 is the no-effect control and ±100 the full control effect; nearly all actives have a fitted effect of over 60% in size
# Target sequence (Q9UIF8 whole entry, looked up): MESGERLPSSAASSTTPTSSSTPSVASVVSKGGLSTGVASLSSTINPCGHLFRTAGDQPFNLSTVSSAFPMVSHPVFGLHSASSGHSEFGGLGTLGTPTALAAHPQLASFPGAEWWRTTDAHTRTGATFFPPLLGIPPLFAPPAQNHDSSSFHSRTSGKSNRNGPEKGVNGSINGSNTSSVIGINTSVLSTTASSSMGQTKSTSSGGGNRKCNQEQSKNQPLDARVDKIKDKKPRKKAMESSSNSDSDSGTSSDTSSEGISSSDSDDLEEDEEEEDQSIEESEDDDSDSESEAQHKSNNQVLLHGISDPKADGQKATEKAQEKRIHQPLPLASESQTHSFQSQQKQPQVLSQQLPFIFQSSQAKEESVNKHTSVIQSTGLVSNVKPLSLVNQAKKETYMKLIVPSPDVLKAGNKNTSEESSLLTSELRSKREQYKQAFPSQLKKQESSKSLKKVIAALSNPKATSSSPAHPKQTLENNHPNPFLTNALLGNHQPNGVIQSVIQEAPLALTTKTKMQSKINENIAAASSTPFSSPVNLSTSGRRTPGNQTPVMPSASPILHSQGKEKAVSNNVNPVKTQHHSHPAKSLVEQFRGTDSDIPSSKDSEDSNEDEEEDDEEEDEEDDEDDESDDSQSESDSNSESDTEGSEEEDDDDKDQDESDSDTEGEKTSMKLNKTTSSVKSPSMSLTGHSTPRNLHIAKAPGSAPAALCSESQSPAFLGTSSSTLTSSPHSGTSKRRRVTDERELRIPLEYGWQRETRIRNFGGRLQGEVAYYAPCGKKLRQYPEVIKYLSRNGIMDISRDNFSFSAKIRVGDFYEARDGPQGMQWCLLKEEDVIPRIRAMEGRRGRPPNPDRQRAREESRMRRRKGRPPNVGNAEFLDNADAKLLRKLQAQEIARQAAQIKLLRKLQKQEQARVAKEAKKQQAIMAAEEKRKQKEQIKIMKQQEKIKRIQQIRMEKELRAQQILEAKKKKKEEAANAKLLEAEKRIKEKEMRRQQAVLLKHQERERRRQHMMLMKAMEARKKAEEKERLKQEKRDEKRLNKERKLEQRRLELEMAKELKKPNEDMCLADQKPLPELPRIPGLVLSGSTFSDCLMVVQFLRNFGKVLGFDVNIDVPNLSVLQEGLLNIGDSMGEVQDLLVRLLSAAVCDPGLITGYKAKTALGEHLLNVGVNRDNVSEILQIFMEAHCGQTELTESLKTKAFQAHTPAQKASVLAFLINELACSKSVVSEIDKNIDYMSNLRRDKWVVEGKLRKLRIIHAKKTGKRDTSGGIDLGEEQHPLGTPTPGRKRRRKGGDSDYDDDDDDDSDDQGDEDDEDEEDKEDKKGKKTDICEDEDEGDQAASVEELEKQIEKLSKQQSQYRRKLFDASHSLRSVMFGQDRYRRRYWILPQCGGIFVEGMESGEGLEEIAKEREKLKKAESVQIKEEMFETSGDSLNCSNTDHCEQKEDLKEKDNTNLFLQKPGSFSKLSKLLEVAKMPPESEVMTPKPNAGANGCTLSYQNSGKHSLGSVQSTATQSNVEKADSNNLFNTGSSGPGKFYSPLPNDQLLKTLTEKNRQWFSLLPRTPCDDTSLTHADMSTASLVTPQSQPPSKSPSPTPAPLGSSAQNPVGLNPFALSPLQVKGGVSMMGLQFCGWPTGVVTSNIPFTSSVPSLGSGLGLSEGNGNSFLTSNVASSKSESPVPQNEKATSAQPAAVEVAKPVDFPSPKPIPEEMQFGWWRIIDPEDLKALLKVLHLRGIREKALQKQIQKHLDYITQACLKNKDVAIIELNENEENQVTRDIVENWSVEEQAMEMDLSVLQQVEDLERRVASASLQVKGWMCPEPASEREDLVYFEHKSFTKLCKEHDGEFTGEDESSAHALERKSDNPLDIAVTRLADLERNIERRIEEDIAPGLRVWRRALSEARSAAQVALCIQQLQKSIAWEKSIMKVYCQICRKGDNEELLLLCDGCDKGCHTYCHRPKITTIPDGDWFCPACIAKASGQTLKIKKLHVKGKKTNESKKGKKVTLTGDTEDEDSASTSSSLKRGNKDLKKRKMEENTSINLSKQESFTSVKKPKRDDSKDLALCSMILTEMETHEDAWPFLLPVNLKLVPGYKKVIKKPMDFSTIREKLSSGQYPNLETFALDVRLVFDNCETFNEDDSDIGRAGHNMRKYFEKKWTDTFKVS
#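 Compounds, titrated to a top concentration of 110 uM, were incubated 30 min at room temperature with preformed BAZ2B/acetyl-K14 H3 peptide complex (50 nM each). Proximity signal was measured by AlphaScreen after 20 min with beads.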
# G9a block = blocks human histone lysine methyltransferase G9a. Q96KQ7. AID 504332. G9a H3K9 monomethylation, AlphaScreen, 2 h. 350,000 tested, 8.8% active. Potency, µM (doses to about 102 µM), without a hit: top-dose activity, negative = inhibition, most hits filed as inhibitors; further: on the % scale 0 is the no-effect control and ±100 the full control effect; nearly all actives have a fitted effect of over 75% in size
#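 Chemiluminescent proximity detection of H3K9 monomethylation, read after 10 min bead incubation in the dark. Reaction: 20 nM G9a, 500 nM biotin-H3K9 peptide, 20 uM SAM cofactor, 2 h, room temperature, following 15 min enzyme-compound preincubation.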
# L3MBTL1 inh = L3MBTL1 (human) inhibition; Q9Y468; AlphaScreen L3MBTL1–H3K9me1 peptide binding; Potency, µM (top dose mostly 57.1 µM), for the others: top-dose activity, negative = inhibition, most hits filed as inhibitors; 230,000 tested, 0.66% active; AID 485360; further: on the % scale 0 is the no-effect control and ±100 the full control effect; nearly all actives have a fitted effect of over 60% in size
#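 L3MBTL1 50 nM + b-AHA-H3(1-15)K9me1 75 nM, 30 min RT; compound added, 30 min RT; streptavidin donor/Ni-chelate acceptor beads 10 ug/mL each final, 30 min RT dark; AlphaScreen read.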
# Active calls of the source: *; ? = inconclusive; · = not tested or not shown; [ ] = dose if it differs, or a comment. The call rests on the fitted dose curve; in most records, active means well fitted curve in the direction sought with a large enough effect; inconclusive means small, poorly fitted or top-dose-only effect, or another doubt; inactive means no such curve, though single readings can be large; an effect the other way counts as inactive or inconclusive. Potency means the concentration at half of the fitted maximal effect.
SMILES,Sfp inh,HP1b chromo inh,JMJD2A Tudor,BAZ2B block,G9a block,L3MBTL1 inh
COc1ccccc1/C=C/C(=O)/C=C/c1ccccc1O,-2%,-1%,-22%,?,?,·
Oc1ccc(Cl)cc1Nc1nc(NCC2CCCO2)c2ccccc2n1 (stereo unspecified),·,25%,-22%,·,·,·
S=C(NCc1cccnc1)Nc1ccc(Oc2ccccc2)cc1,40µM*,-9%,-26%,?,·,-24%
CCOc1ccc(C(=O)C(C)OC(=O)C2CCN(c3ccc(C(F)(F)F)cn3)CC2)cc1 (stereo unspecified),·,68%,26%,16%,56µM*,22%
CCOC(=O)c1n[nH]n(-c2cc(Cl)cc(Cl)c2)c1=O,16%,43%,7%,12%,3%,?
COc1ccc2c(c1)CC(NC(=O)Nc1c(C)cc(C)cc1C)CO2 (stereo unspecified),·,20%[57 µM],-11%,-8%,-20%[59 µM],·
Cc1nnc(NC2CCCCC2)[nH]c1=O,2%,35%,5%,6%,-8%[59 µM],14%
O=C(O)c1ccc(N/N=C/c2ccc(-c3ccccc3)cc2)cc1,-13%,-13%,-33%,·,45µM*,·
O=C(O)c1cccc(N/N=C/c2cn(-c3ccccc3)nc2-c2cccs2)c1,-8%,-2%,?,?,35µM*,-27%
CC(=O)OCCn1c(C)[n+](CCOC(C)=O)c2cc(Cl)c(Cl)cc21,4%,15%,-9%,-1%,50µM*,·
COc1ccc(CCNCCN2CCOCC2)cc1,?,?,20µM*,25µM*,3.5µM*,-4%
COc1cc(C(=O)Nc2nc(N)n(-c3ccccc3)n2)cc(OC)c1OC,7%,-9%,-4%[11.4 µM],50µM*,-2%[12.7 µM],·
CN1c2ccccc2N(C)C1c1ccc2c(c1)OCO2,7%,19%,-7%,12%,-35%,4%
C=C1CCC2[C@](C)(CO)C(O)CC[C@]2(C)C1C/C=C1/C(=O)OCC1O (stereo partly specified),16%,·,·,·,17%[59 µM],·
COc1ccc(C(=O)NCCn2cc(SCC(=O)Nc3nnc(C)s3)c3ccccc32)cc1,·,16%,-21%,·,·,·
CC(=O)c1cc(C(=O)c2ccccc2)sc1Nc1ccccc1,79µM*,170%,79%,43%,49%[59 µM],55%
Cc1c(-c2ccccc2)nc(N)c(C#N)c1-c1ccco1,14µM*,32%,19%,2%,?,·
CCc1ccc(C(=O)NNc2ccc(C)c(Cl)c2)cc1,-5%,-10%,-30%,-22%,7.9µM*,-1%
COC(=O)C1=C(C)N(C)C(=O)/C1=C\c1ccco1,-8%,-7%,-22%,?,-8%[59 µM],-7%
COc1ccc(C(CC(=O)O)NC(=O)COc2ccccc2)cc1OC (stereo unspecified),4%,13%,-7%,0%,79µM*,8%
Cc1ccc(C)c(CN2C(=O)c3ccccc3S(=O)c3ccc(C(=O)NCc4ccccc4)cc32)c1 (stereo unspecified),·,35%,-14%,-15%,-27%[59 µM],·
O=C(O)/C=C/C(=O)c1ccc2c(c1)NC(=O)CO2,8.9µM*,-21%,-12%,-7%,3.2µM*,-5%
Cc1c(NC(=O)CN2CCN(c3ccc(O)cc3)CC2)c(=O)n(-c2ccccc2)n1C,22µM*,?,28µM*,·,6.3µM*,-6%
C=CCc1c(Cl)nc(C)nc1NCc1ccccc1,3%,65%,10%,4%,·,11%
CCOc1ccc(CNC(=O)CCC(=O)N2CC3CCCN3c3ccccc32)cc1 (stereo unspecified),·,?,?,50µM*,26%[59 µM],·
SMILES,Sfp inh,HP1b chromo inh,JMJD2A Tudor,BAZ2B block,G9a block,L3MBTL1 inh
Cc1cccc(Oc2ccc(NC(=O)C3CC=CCC3C(=O)O)cc2)c1 (stereo unspecified),26%,20%,?,?,45µM*,-9%
CCC(c1nnnn1Cc1ccco1)N(CCc1ccccc1)Cc1cc2cc(C)ccc2[nH]c1=O (stereo unspecified),18µM*,11%,-16%,-34%,40µM*,-3%
CCOC(=O)c1ccc(N/C=C/C(=O)c2ccc(OC)c(OC)c2)cc1,3%,31%,-8%,5%,·,3%
CC(C)c1ccccc1NC(=O)C1C2C=CC(C2)C1C(=O)O (stereo unspecified),?,51%,-9%,10%,·,-2%
COc1cccc(/C=N/n2c(COc3ccccc3)n[nH]c2=S)c1,?,?,79µM*,?,1.8µM*,·
Cn1sc(=O)n(Cc2ccccc2)c1=O,0.14µM*,·,·,·,·,·
CCOC(=O)c1cc2c(=O)n3ccccc3nc2n(Cc2ccco2)c1=NC(=O)c1cccnc1,35µM*,12%,?,?,56µM*,-5%
CCc1nnc(NC(=O)CSc2ccc(-c3ccc(F)cc3)nn2)s1,-11%,·,·,-28%,45µM*,3%
O=C(COc1cccc2ccccc12)NNC(=O)Nc1ccccc1,12%,29%,-23%,-26%,?,-7%
O=C1C=C(Nc2ccccc2)c2ccccc2C1=O,2%,?,-31%,?,40µM*,?
COc1ccc(CN2CCSCC2)cc1C,-18%,?,8.9µM*,79µM*,10µM*,·
CCOC(=O)C1CCN(S(=O)(=O)c2cccc3nonc23)CC1,15%,14%,-6%,10%,-8%[12.7 µM],·
Cc1cc(Br)ccc1SCC(=O)OCC(=O)Nc1ccc2[nH]c(=O)[nH]c2c1,·,23%,-13%,8%,?,7%
O=C1CC(SCc2nc3ccccc3[nH]2)C(=O)N1c1cccc(Cl)c1 (stereo unspecified),-1%,32%,-22%,0%,18µM*,·
Cc1cc(C(=O)N/N=C/C=C/c2cccc([N+](=O)[O-])c2)n[nH]1,8%,33%,-22%,-22%,-36%,-6%
Cc1ccc(S(=O)(=O)N(C)C)cc1NC(=S)NNC(=O)C(N)=O,22%,37%,-24%[11.4 µM],-25%,45µM*,3%
COc1ccc(NC(=O)COC(=O)Cn2nnc3ccccc32)cc1,0%,37%,-10%,-5%,19%,-24%
COc1ccc(Cl)cc1C(=O)Nc1nnc2n1CCS2,·,7%[57 µM],-28%,-20%,?,·
c1ccc(CCN(Cc2ccccc2)Cc2nc(C3CC3)no2)cc1,-3%,132%,69%,99%,2%[12.7 µM],159%
CCN(CC)S(=O)(=O)c1ccc(OC)c(NC(=O)c2ccc(N3CCCC3=O)cc2)c1,·,41%,5%,9%,-1%[59 µM],3%
